The results in this text go back to article PMC5540273 (PLoS ONE, 2017).

The structures appear in SMILES notation.
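Note: KINOMEscan kinase panel screen.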

The assay relates to PIK3CG. Conditions: concentration: 1 μM, replicates: in singlicate; n = 1.
With `Cl.Cl.NC(CNC(=O)c1cc(Br)c(-c2ccnc3[nH]ccc23)s1)c1ccccc1` (stereo not drawn) [GSK1322949], the “%Inh” value is on record as 22%.
With `Cl.Cl.NCC(NC(=O)c1cc(-c2cccnc2)c(-c2ccnc3[nH]ccc23)s1)c1ccccc1` (stereo not drawn) [GSK1323434] the figure was 0%.
With `CC(C)c1nc(-c2ccc(F)c(NS(=O)(=O)c3c(F)cccc3F)c2)c(-c2ccnc(Nc3ccc(N4CCOCC4)nc3)n2)s1` [GSK1804250] the figure was 0%; with `CC(=O)Nc1cn2nc(Oc3cccc(NC(=O)c4cccc(C(F)(F)F)c4)c3)ccc2n1`, 0%.
For the molecule `COc1cc(Nc2nccc(N3CCC(NS(=O)(=O)c4ccc(NC(C)=O)cc4)CC3)n2)cc(OC)c1OC` [GSK1379825], the “%Inh” value came to 99.7%.
With `Cn1cc(-c2cnc(N)c3c(-c4ccc5c(c4)CCN5C(=O)Cc4ccccc4)csc23)cn1` [GSK2593074] the figure was 3%; with `Cc1ccc(NC(=O)c2ccnc(N3CCCCC3)c2)cc1-c1ccc(C(=O)NCC2CC2)cc1` [GW775610], 36%; with `CCn1cnc2c(NCc3ccccc3)ncnc21` [SKF-96418], 0%.
With `Cc1ccc(NC(=O)c2cccc(N3CCCCC3)c2)cc1-c1ccc(C(=O)NCC2CC2)cc1` [GSK1917008] the figure was 0%; with `COc1ccc(NC(=O)c2ccoc2)cc1-c1ccc(C(=O)NCC2CC2)cc1` [GW810437], 12%; with `COc1cccc(CC(=O)N2CCc3cc(-c4cn(C)c5ncnc(N)c45)ccc32)c1` [GSK2608899], 27%.
The figure for `CN1CCN(Cc2ccc(NC(=O)Nc3ccc(N(C)c4ccnc(Nc5ccc(CS(C)(=O)=O)cc5)n4)cc3)cc2)CC1.Cl` [GW827654] is 26%.
